Compounds with a hit are over-represented: about 5.5% of the library has one in this group of screens.
VP16 counter: counter-screen for ROR gamma inhibitors: Gal4-VP16 reporter. Drosophila S2 Gal4-VP16 UAS-luciferase, luminescence, 20 h. Potency, µM (top dose mostly 53.6 µM), for inactives: at the highest dose activity, negative = inhibition, most hits filed as inhibitors. 3.5% of 310,000 active;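 also: Gal4-VP16 expression switched on by copper sulfate through the metallothionein promoter; potency is read from the fitted curve at half-maximal effect; % is scaled to controls: 0 for no effect and ±100 for the full control effect; nearly all actives have a fitted effect of over 50% in size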
CtBP-E1A inh: blocks the CtBP interaction with E1A. 0.49% of 340,000 active. AID 651724. activity change, % (test concentration not listed). AlphaScreen GST-E1A/His-CtBP binding, 1536-well; hits give low values; in the data active = activity change below about -65%; inconclusive = mostly about -30% to -63%; also: % is scaled to controls: 0 for no effect and ±100 for the full control effect
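AlphaScreen with 125 nM GST-E1A and 125 nM His-CtBP (5X stocks) in Tris pH 8.0, 300 mM NaCl, BSA, Tween 20, TCEP. Compounds preincubated 2 h at 37 deg C, then glutathione donor/nickel acceptor beads added for 1 h at 37 deg C in dark.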
RORgamma inh: ROR gamma (mouse) transcription inhibition | P51450 | Drosophila S2 Gal4-RORgamma UAS-luciferase reporter, 20 h | Potency, µM (highest dose often 53.6 µM), for the others: top-dose activity change, negative = inhibition, usual class: inhibitors | 5.4% of 310,000 active; also: potency is read from the fitted curve at half-maximal effect; % is scaled to controls: 0 for no effect and ±100 for the full control effect; nearly all actives have a fitted effect of over 60% in size
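Read-out: Photinus luciferase luminescence; inhibitors lower reporter signal. Insect Schneider cells with Gal4-ROR gamma fusion under metallothionein promoter, UAS reporter; 700 uM final copper sulfate induction, 20 hr, ambient temperature.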
Six1-Eya2 blk: blocks human Six1 binding to Eya2; AlphaScreen GST-Six1/His-Eya2 binding, biochemical; hits give low values; Q15475+O00167; activity change, % (no concentration beside the values); 0.56% of 360,000 active; in the data active = activity change below about -65%; inconclusive = mostly about -30% to -63%; also: % is scaled to controls: 0 for no effect and ±100 for the full control effect
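Compounds are tested against tagged Six1 and Eya2 proteins bridged by glutathione donor and nickel acceptor beads; after a one-hour incubation at 37 °C without light, AlphaScreen emission is recorded.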
CBFb RUNX1 block: inhibitors of human CBF-beta and RUNX1 interaction. AlphaScreen CBFb-His/RUNX1-biotin binding, biochemical. Potency, µM (doses to about 59.8 µM), for inactives: top-dose activity, negative = inhibition, most hits filed as inhibitors. 230,000 tested, under 10 active. AID 1477; also: % of control where 0% means no effect
Target sequence (Q01196 whole entry, looked up): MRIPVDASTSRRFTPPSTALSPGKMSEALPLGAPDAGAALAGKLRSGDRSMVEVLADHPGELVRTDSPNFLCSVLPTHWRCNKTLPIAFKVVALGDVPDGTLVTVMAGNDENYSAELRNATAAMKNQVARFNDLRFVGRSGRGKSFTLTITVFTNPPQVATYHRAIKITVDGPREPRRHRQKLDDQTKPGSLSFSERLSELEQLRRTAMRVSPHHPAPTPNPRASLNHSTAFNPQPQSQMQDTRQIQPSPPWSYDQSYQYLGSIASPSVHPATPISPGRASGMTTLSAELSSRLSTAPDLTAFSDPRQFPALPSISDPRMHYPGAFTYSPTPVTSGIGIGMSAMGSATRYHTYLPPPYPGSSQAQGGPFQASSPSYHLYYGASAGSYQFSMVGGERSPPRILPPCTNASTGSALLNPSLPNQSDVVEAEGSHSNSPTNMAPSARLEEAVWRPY
Target sequence (Q13951 whole entry, looked up): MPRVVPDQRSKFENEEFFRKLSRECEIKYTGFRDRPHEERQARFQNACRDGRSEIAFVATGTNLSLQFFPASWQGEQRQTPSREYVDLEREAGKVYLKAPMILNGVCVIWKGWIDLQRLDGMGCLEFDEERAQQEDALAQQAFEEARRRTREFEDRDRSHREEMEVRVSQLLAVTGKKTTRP
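Proteins preincubated together for 20 min at RT before compound addition; 15 min later, nickel and streptavidin beads were added and left 90 min prior to AlphaScreen measurement.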
MBNL1-CUG inh: inhibitors of human MBNL1 binding to CUG repeat RNA. TR-FRET MBNL1-His/biotin-(CUG)12 binding, 665/545 ratio. Potency, µM (series often up to 57.5 µM), for the others: top-dose activity change, negative = inhibition, usual class: inhibitors. 0.036% of 280,000 active; active = well fitted inhibition curve with a large enough effect in the signal ratio, with a control signal flat, not every such curve was filed as active; inconclusive = small, poorly fitted or top-dose-only effect, or effect the other way, or a change in a side signal; inactive = no such curve, though single readings can be large or run the other way; the % refers to the signal ratio; also: potency is read from the fitted curve at half-maximal effect; % is scaled to controls: 0 for no effect and ±100 for the full control effect
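Ratiometric TR-FRET (665 over 545 nm, excitation 340 nm) tracks disruption of MBNL1-His/biotin-(CUG)12 complex after 60 min at room temperature, with compounds at 92 nM to 58 uM final.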
* marks the source's active call; other numbers are inactive results; [ ] = dose if it differs, or a comment. Unless noted, calls follow the shape of the dose curve; as a rule, active = well fitted curve in the direction sought with a large enough effect; inconclusive = small, poorly fitted or top-dose-only effect, or another doubt; inactive = no such curve, though single readings can be large; an effect the other way counts as inactive or inconclusive.

c1ccc(COc2cccc(CNCc3cccnc3)c2)cc1 was read as VP16 counter 10%[10 µM], CtBP-E1A inh -14, RORgamma inh 5%, Six1-Eya2 blk -2, CBFb RUNX1 block 1% and MBNL1-CUG inh -3%.
`O=C(CN1C(=O)NC2(CCCc3ccccc32)C1=O)NC1CCCCC1` (configuration not stated) gave CtBP-E1A inh 8 and Six1-Eya2 blk 3.
Screening CCN(CC(=O)Nc1ccccc1C(F)(F)F)C(=O)C1CC(=O)N(Cc2ccccc2)C1 (configuration not stated) returned CtBP-E1A inh -2 and Six1-Eya2 blk -86*.
Screening Cc1ccc(C(=O)N/C(=C\c2ccc(-c3ccccc3[N+](=O)[O-])o2)C(=O)NCCN(C)C)cc1 returned VP16 counter 10µM*, CtBP-E1A inh -11, RORgamma inh 7.1µM*, Six1-Eya2 blk -11 and MBNL1-CUG inh inconclusive.
Screening CC(C)CCn1cnc2c(oc3nc4c(cc32)CCCC4)c1=O returned VP16 counter inconclusive, CtBP-E1A inh -4, RORgamma inh 10µM*, Six1-Eya2 blk -2 and CBFb RUNX1 block 9%.
`COc1ccc(CNC(=S)N/N=C(/C)c2ccccc2)cc1` gave VP16 counter inconclusive, CtBP-E1A inh inconclusive, RORgamma inh 8.9µM*, Six1-Eya2 blk inconclusive, CBFb RUNX1 block -21% and MBNL1-CUG inh -2%.
`C(=N\Nc1ncnc2ccccc12)/c1ccccc1` gave VP16 counter 1µM*, RORgamma inh 2.5µM*, Six1-Eya2 blk -16, CBFb RUNX1 block -24% and MBNL1-CUG inh inconclusive.
For CSc1ccccc1NC(=O)COC(=O)CSc1ccc(C)cc1 the results were CtBP-E1A inh 16 and Six1-Eya2 blk 12.
S=C(NCCc1ccccc1)NCC(c1ccco1)N1CCCCC1 (configuration not stated) was read as VP16 counter inconclusive, CtBP-E1A inh 0, RORgamma inh 10µM*, Six1-Eya2 blk -5, CBFb RUNX1 block -4% and MBNL1-CUG inh -10%.
Screening Cc1cccc2[nH]c3c(N4CCC5(CC4)OCCO5)ncnc3c12 returned VP16 counter 5µM*, CtBP-E1A inh -1, RORgamma inh 11µM*, Six1-Eya2 blk -12, CBFb RUNX1 block 3% and MBNL1-CUG inh 4%.
Screening CCCOc1ccc(-c2c(C(=O)N/N=C/c3cccs3)nnn2-c2nonc2N)cc1 returned VP16 counter 3.2µM*, CtBP-E1A inh 0, RORgamma inh 2.2µM*, Six1-Eya2 blk -6 and MBNL1-CUG inh -2%.
O=C(/C=C/c1ccco1)NC(=S)Nc1nc(-c2ccc(Cl)cc2)cs1 was read as VP16 counter inconclusive, CtBP-E1A inh -2, RORgamma inh 14µM*, Six1-Eya2 blk -15, CBFb RUNX1 block -3% and MBNL1-CUG inh 12%.
Cc1ccccc1-n1c(=O)n(CCc2ccccc2)c(=O)c2[nH]cnc21 was read as VP16 counter -15%, RORgamma inh 3%, Six1-Eya2 blk 2 and CBFb RUNX1 block 8%.
`N#CC1=C2CCCCC2(O)NC1=O` (configuration not stated) gave CtBP-E1A inh 2 and Six1-Eya2 blk -2.
`CCCn1c(=S)[nH]c2cc(OC)c(OC)cc2c1=O` gave VP16 counter 7.9µM*, CtBP-E1A inh -16, RORgamma inh 3.2µM*, Six1-Eya2 blk -8, CBFb RUNX1 block -4% and MBNL1-CUG inh 4%.
For COc1cccc(-c2nc(NC3CC3)c3ccccc3n2)c1 the results were VP16 counter 7% and RORgamma inh 4%.
Screening CCc1cc2c(=O)[nH]c(-c3ccccn3)nc2s1 returned VP16 counter 25µM*, CtBP-E1A inh 3, RORgamma inh inconclusive, Six1-Eya2 blk -92*, CBFb RUNX1 block 2% and MBNL1-CUG inh inconclusive.
For CC1=NN(C(=O)COc2ccc(C)c(C)c2)C(O)(c2ccccc2)C1 (configuration not stated) the results were VP16 counter 11µM*, CtBP-E1A inh -3, RORgamma inh 10µM*, Six1-Eya2 blk -12, CBFb RUNX1 block 8% and MBNL1-CUG inh -3%.
`Cc1nc2cc(C)c(C)cc2o1` gave CtBP-E1A inh 0 and Six1-Eya2 blk 6.
Screening COc1ccc([C@H]2CC(=O)C[C@@H](CCn3nnc4ccccc43)O2)cc1 returned CtBP-E1A inh 9 and Six1-Eya2 blk -3.
Screening CCOC(=O)c1cc2c(c(-c3cccc(-c4cc5ccccc5o4)c3)n1)[C@@H](CCO)N(S(=O)C(C)(C)C)C2 (some centres not stated) returned CtBP-E1A inh 3 and Six1-Eya2 blk 0.
O=C(O)CN1C(=O)C2C3CCC(C3)C2C1=O (configuration not stated) was read as CtBP-E1A inh 9 and Six1-Eya2 blk 8.
`COC(=O)CCCC[C@H]1SC[C@H]2NC(=O)N[C@]21O` gave VP16 counter -2%, RORgamma inh 30%, CBFb RUNX1 block -26% and MBNL1-CUG inh 0.32µM*.
Screening N#Cc1ccc(C(=O)N2CCN(c3ncccn3)CC2)cc1 returned VP16 counter -6%, CtBP-E1A inh 0, RORgamma inh 12%, Six1-Eya2 blk 3 and MBNL1-CUG inh 3%.
CCc1ccc2c(COC(=O)C3CC(=O)N(CCc4ccccc4)C3)cc(=O)oc2c1 (configuration not stated) was read as CtBP-E1A inh 7 and Six1-Eya2 blk -9.
For COc1ccc(CC(=O)NCCCSc2ccccc2)cc1OC the results were VP16 counter -13%, CtBP-E1A inh 2, RORgamma inh -27%, Six1-Eya2 blk 10 and MBNL1-CUG inh 2%.
Screening O=C(NC(=S)Nc1nc2c(s1)CSc1ccccc1-2)c1ccccc1 returned VP16 counter inconclusive, CtBP-E1A inh 3, RORgamma inh 16µM*, Six1-Eya2 blk -4, CBFb RUNX1 block -15% and MBNL1-CUG inh 9%.
For COc1ccc(Nc2nnc(-c3ccc(C(N)=O)cc3)c3ccccc23)cc1 the results were VP16 counter -6%, CtBP-E1A inh 5, RORgamma inh 42%[1.91 µM], Six1-Eya2 blk -83* and MBNL1-CUG inh inconclusive.
